Structures are written as SMILES. ± gives the standard deviation of the averaged measurements. In all, about 1,900 compounds were measured (“CD40L-induced NF-kB luciferase activity, plate-corrected, relative to DMSO (0) and IKK inhibitor VII (-100) controls”: median about 0.032, lowest 2% from about -26 on). The list comes from a sample in which the lowest values are over-represented; it also holds similar structures and randomly drawn compounds.

Results on 29 compounds are retold here after the supplement of paper PMC3656093.

The subject of this test is BL2-NFkB-Luc. The experiment in a line: CD40L-induced NF-kB luciferase activity, plate-corrected, relative to DMSO (0) and IKK inhibitor VII (-100) controls (% normalized activity); higher = more NF-kB reporter activity (less inhibition). The note with it: 9.4 µM; stimulus: tCD40L 64 ng/ml; 4.5 h. How it is done:
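BL2 B cells with a stable NF-kB response-element luciferase reporter (BL2-NFkB-Luc), 384-well. Cells were pre-incubated with compound at 9.4 uM for 1 h at 37 C, then stimulated with 64 ng/ml trimerized CD40L for 4.5 h; luciferase was read with Steady-Glo. Signal was normalised per plate in Genedata (median DMSO neutral control = 0, median IKK inhibitor VII at 50 uM = -100) with Assay Median plate-pattern correction; duplicate plates.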
As for `O=C(c1ccc([N+](=O)[O-])cc1)N1CCSC1c1ccccc1Cl` (centres undefined), the “CD40L-induced NF-kB luciferase activity” value is 4.04 ± 5.

In the case of `Nc1c(C(=O)c2ccccc2)oc2ccccc12`, the “CD40L-induced NF-kB luciferase activity” value is 17.3 ± 8.5.

For `COc1ccc(CN(CCC(c2ccc(F)cc2)C2CCOC(C)(C)C2)C(=O)c2ccco2)cc1` (centres undefined), the “CD40L-induced NF-kB luciferase activity” value worked out at -4.2 ± 3.9.

In the case of `CCCC(=O)O[C@]1(C(=O)CO)CC[C@H]2[C@@H]3CCC4=CC(=O)CC[C@]4(C)[C@H]3[C@@H](O)C[C@@]21C`, the “CD40L-induced NF-kB luciferase activity” value is -31.6 ± 7.7.

As to `CCCCCC(=O)O[C@]1(C(C)=O)CC[C@H]2[C@@H]3CCC4=CC(=O)CC[C@]4(C)[C@H]3CC[C@@]21C`, the “CD40L-induced NF-kB luciferase activity” value is -8.91 ± 0.8.

`CC(=O)O[C@H]1CSC[C@H]1NC(=O)c1ccccc1`: the “CD40L-induced NF-kB luciferase activity” value amounted to 2.65 ± 7.7.

As for `Cc1c(OCC(=O)NC(Cc2c[nH]c3ccc(O)cc23)C(=O)O)ccc2c3c(c(=O)oc12)CCC3` (centres undefined), the “CD40L-induced NF-kB luciferase activity” value was 2.12 ± 6.2.

On to `COc1ccccc1/C=C/C(=O)OCCN1CCOCC1`, for which the “CD40L-induced NF-kB luciferase activity” value was 2.92 ± 4.6.

With `O=C1OC(Nc2ccc3c(c2)OCO3)c2ccccc21` (centres undefined), the “CD40L-induced NF-kB luciferase activity” value was found to be -15.2 ± 0.48.

For `OCC1(CCOc2ccccc2)CCN(CCCn2cccn2)CC1`, the “CD40L-induced NF-kB luciferase activity” value is -3.68 ± 2.7.

On to `CCCCC(=O)O[C@]1(C(=O)CO)CC[C@H]2[C@@H]3CCC4=CC(=O)CC[C@]4(C)[C@H]3[C@@H](O)C[C@@]21C`, for which the “CD40L-induced NF-kB luciferase activity” value was -43.1 ± 20.

Turning to `O=C(c1ccc(F)cc1)[C@@H]1[C@@H](C(=O)c2ccccc2)[C@@]2(C(=O)Nc3ccccc32)[C@H]2c3ccccc3C=CN12`, the “CD40L-induced NF-kB luciferase activity” value worked out at 6.58 ± 1.4.

For the compound `CCCCC[C@H](O)/C=C/[C@@H]1[C@@H](C/C=C\CCCC(=O)OC)[C@@H](O)C[C@H]1O`, the “CD40L-induced NF-kB luciferase activity” value is -2.47 ± 3.2.

As to `Cc1ccc(C=NNc2nc(C(C)(C)C)cs2)o1`, the “CD40L-induced NF-kB luciferase activity” value is 37 ± 13.

As for `COc1cc(NC(=O)COc2ccccc2)c(OC)cc1NC(C)=O`, the “CD40L-induced NF-kB luciferase activity” value was found to be 2.35 ± 11.

On to `CC1(C)c2ccccc2N2CC(=O)N(CC(N)=O)C21C` (centres undefined), for which the “CD40L-induced NF-kB luciferase activity” value is 1.75 ± 1.9.

Regarding `CCc1cc(=O)oc2cc(OCc3nn[nH]n3)ccc12`, the “CD40L-induced NF-kB luciferase activity” value amounted to -0.362 ± 2.4.

As for `O=C1CCCCCN1Cc1ccccc1`, the “CD40L-induced NF-kB luciferase activity” value was 3.92 ± 5.3.

On to `CCOC(=O)C(=Cc1ccccc1OC)C(=O)OCC`, for which the “CD40L-induced NF-kB luciferase activity” value is -29 ± 6.1.

Consider `O=C(/C=C/c1ccc2c(c1)OCCCO2)c1ccc2ccccc2c1O`, for which the “CD40L-induced NF-kB luciferase activity” value was 44.2 ± 0.67.

In the case of `O=C1[C@@H]2CSCN2C(=O)CN1Cc1ccc(F)cc1`, the “CD40L-induced NF-kB luciferase activity” value was determined as -0.473 ± 5.9.

In the case of `Cc1oc(C=NNC(=O)CC2(C)OCCO2)cc1Br`, the “CD40L-induced NF-kB luciferase activity” value was -0.742 ± 2.4.

As for `Cc1c(OC(=O)CNC(=O)OC(C)(C)C)ccc2c3c(c(=O)oc12)CCC3`, the “CD40L-induced NF-kB luciferase activity” value was 3.02 ± 3.5.

As to `COc1ccc(CN2CCC(=O)NC2=O)cc1`, the “CD40L-induced NF-kB luciferase activity” value worked out at 4.64 ± 6.

For the compound `C[C@]12CCC(=O)C=C1CC[C@@H]1[C@@H]2[C@@H](O)C[C@@]2(C)[C@H]1CC[C@]2(O)C(=O)CO`, the “CD40L-induced NF-kB luciferase activity” value was -24.3 ± 5.5.

As to `C[C@]12CCC(=O)C=C1CC[C@@H]1[C@@H]2CC[C@@]2(C)[C@H]1CC[C@]2(O)C(=O)CO`, the “CD40L-induced NF-kB luciferase activity” value is -8.87 ± 3.8.

For `CCN(CC)CCCNC(=O)C1c2ccccc2Oc2ccccc21`, the “CD40L-induced NF-kB luciferase activity” value worked out at -3.46 ± 0.27.

As to `Cc1ccccc1NC(=O)c1c(C)cc(=O)oc1C`, the “CD40L-induced NF-kB luciferase activity” value came out at -17.1 ± 22.

As to `CC(/C=C1\SC(=O)N(CCCC(=O)O)C1=O)=C\c1ccccc1`, the “CD40L-induced NF-kB luciferase activity” value is -84.08 ± 0.44.
